# CSC inhib = cancer stem cell viability inhibitors, primary screen, luminescence; cancer stem cell-like cells viability; AID 2717, 2010; 300,000 compounds, 1.1% hits; inhibition, % at 7.5 µM; in the data active means inhibition above about 75%; tested in HMLE shEcad cells
# Gli-Sufu antag = Gli-Sufu pathway antagonists, primary screen, luciferase luminescence, Sufu-KO-LIGHT cells, uHTS. AID 588413, 2011. 340,000 compounds, 0.74% hits. Sufu-KO-LIGHT fibroblasts, Gli luciferase reporter luminescence. inhibition, % at 5 µM;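 active means inhibition above about 55%, limit read from the data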;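 further: 0% = DMSO-treated cells and 100% = wells with medium but no cells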
# MPTP inh = mitochondrial permeability transition pore inhibitors, primary screen, biochemical, isolated mouse mitochondria, absorbance. Ca2+ swelling absorbance, 30 min. inhibition, % at 10 µM. 360,000 compounds, 1.4% hits. AID 602449, 2012;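 active means inhibition of 50% or more, scaled per plate between neutral and stimulator controls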;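 further: 0% = DMSO wells given calcium and 100% = 1 mM EGTA wells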
# Mdm2-MdmX inh = inhibitors of human Mdm2-MdmX association, primary screen, cell-based, luminescence, split luciferase, SaOS-2, uHTS. Protein Mdm4 (Homo sapiens) + E3 ubiquitin-protein ligase Mdm2 (Homo sapiens), …. SaOS-2 split-luciferase Mdm2/MdmX complementation. inhibition, % at 8 µM. 330,000 compounds, 3% hits. AID 485346, 2010;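 active means inhibition of at least 50% at 8 µM in the primary screen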
# Target sequence (O15151 whole entry, looked up): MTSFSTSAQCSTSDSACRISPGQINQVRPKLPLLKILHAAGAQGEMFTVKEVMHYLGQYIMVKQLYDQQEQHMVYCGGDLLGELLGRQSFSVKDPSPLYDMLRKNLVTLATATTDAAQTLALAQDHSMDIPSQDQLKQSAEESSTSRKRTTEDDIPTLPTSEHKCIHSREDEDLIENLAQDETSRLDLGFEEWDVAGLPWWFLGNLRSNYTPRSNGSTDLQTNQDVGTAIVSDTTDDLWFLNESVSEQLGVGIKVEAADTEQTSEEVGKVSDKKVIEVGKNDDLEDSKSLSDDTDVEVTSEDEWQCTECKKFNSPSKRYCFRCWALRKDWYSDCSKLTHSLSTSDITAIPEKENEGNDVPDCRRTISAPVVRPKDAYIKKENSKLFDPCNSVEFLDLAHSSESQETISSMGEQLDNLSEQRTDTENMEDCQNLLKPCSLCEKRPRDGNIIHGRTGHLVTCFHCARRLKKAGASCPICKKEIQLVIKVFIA
# Target sequence (Q00987 whole entry, looked up): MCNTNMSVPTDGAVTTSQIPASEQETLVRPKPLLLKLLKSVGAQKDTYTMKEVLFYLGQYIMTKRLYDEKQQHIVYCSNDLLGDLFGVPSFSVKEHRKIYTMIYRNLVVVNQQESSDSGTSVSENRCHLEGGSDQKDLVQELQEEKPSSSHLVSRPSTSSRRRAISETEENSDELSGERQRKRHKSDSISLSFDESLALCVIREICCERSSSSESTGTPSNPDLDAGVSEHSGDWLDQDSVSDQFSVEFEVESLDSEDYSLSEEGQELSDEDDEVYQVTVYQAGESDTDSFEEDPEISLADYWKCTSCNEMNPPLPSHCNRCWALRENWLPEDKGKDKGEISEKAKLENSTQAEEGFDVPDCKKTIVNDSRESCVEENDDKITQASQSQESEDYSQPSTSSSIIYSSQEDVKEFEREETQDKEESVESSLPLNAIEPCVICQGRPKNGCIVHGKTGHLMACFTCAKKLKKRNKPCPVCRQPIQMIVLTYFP
# Beta apoptosis = inhibitors of cytokine-induced beta cell apoptosis, primary screen, luminescence; AID 435005, 2010; protection from apoptosis, % (no concentration beside the values); INS-1E cytokine-induced death, ATP luminescence, 48 h; percent of positive-control rescue, neutral wells zero; 300,000 compounds, 0.8% hits;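 active means Every replicate reaches about 75%, or at least half do and their mean reaches it too, limit read from the data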;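 further: 0% = cytokine-treated negative control wells and 100% = positive control rescue; higher means more ATP so stronger rescue from cytokine killing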
# NR3A LBD binder = binders of NR3A ligand-binding domain, primary screen, biophysical, differential scanning fluorimetry, uHTS; NR3A LBD differential scanning fluorimetry, Tm shift; 0% = protein alone, 100% = glycine-bound protein; Tm shift relative to glycine control, % at 25 µM; 340,000 compounds, 2.5% hits;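 active means melting temperature shift of at least 10% of the positive control shift, at one fixed dose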
# Mdm2 MdmX conf = Mdm2-MdmX complex disruptors, retested hits, confirmation, luminescence, single concentration; AID 489028, 2010; 10,000 compounds, 55% hits; Mdm2-MdmX binding, luminescent assay; shares compounds with Mdm2-MdmX inh; inhibition, % at 8 µM; in the data active means inhibition above about 40%
# FLuc counter = full-length luciferase signal inhibition, confirmation, counter-screen for Mdm2/MdmX interaction inhibitor project, cell-based, single concentration, SaOS-2. inhibition, % at 8 µM. SaOS-2 full-length luciferase counterscreen, luminescence. AID 504607, 2011. shares compounds with Mdm2-MdmX inh. 6,200 compounds, 77% hits;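 active means mean inhibition at 8 µM reaching about 37%, which flags the compound as non-specific, limit read from the data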;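 further: p53-null SaOS-2 cells with luciferase driven by a doxycycline-inducible promoter; compound on cells about two nights before reading with doxycycline added after day one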
# Numbers without * were called inactive; ? = inconclusive; nt = no result shown. Rows were chosen to be rich in hits. Some 6.6% of all compounds tested hit in one or more screens of this group.
SMILES,CSC inhib,Gli-Sufu antag,MPTP inh,Mdm2-MdmX inh,Beta apoptosis,NR3A LBD binder,Mdm2 MdmX conf,FLuc counter
Cc1ccc(C)c(N2CCN(c3ncccc3[N+](=O)[O-])CC2)c1,26,28,0,73*,4,8,23,nt
CCOC(=O)c1ccc(-c2ccc(C3Nc4ccccc4C(=O)N3O)o2)cc1 (stereo not given),-4,-13,4,72*,7,-5,62*,58*
CCn1c(=O)cc(SCC(=O)Nc2ccc(OC)c(OC)c2)c2ccccc21,6,-5,23,52*,1,-3,43*,58*
COc1ccc(/C=C/C(=O)NNC(=O)c2ccncc2)c(OC)c1,-6,2,-1,5,-3,0,nt,nt
Cc1ccc(N2CCN(CC(O)COc3cccc4ccccc34)CC2)cc1 (stereo not given),2,-1,3,-27,-1,-7,nt,nt
C[C@@H]1CC[C@]2(C(=O)O[C@@H]3O[C@H](CO)[C@@H](O)[C@H](O)[C@H]3O)CC[C@]3(C)C(=CCC4[C@@]5(C)CC[C@H](O[C@@H]6OC[C@H](O)[C@H](O[C@@H]7O[C@H](CO)[C@@H](O)[C@H](O)[C@H]7O)[C@H]6O)C(C)(C)C5CC[C@]43C)C2[C@]1(C)O (stereo not given in full),-17,-6,-2,-23,-6,-2,nt,nt
CCOc1cc(CNc2ccc(N3CCOCC3)cc2)cc(Br)c1OCC,nt,9,17,-4,nt,-1,nt,nt
COc1cccc(CC(=O)NC2CCCN(Cc3ccc(Cl)cc3)C2)c1 (stereo not given),-5,23,0,-14,nt,-1,nt,nt
Cc1ccc(S(=O)(=O)N2CCN(C(=O)Cc3ccc4c(c3)OCCO4)CC2)cc1C,-8,-2,-15,8,-3,-7,nt,nt
CC(C)Cc1nn2c(N)c(/C=C3\C=Nc4ccccc43)c(=O)nc2s1,7,0,-1,1,-7,2,nt,nt
N#Cc1cc([N+](=O)[O-])ccc1Oc1cccc(/C=N/NC(=O)c2cccc(Cl)c2)c1,36,8,15,62*,5,-3,22,nt
CCN1CCN(c2ccc(S(=O)(=O)N3CCCCC3)cc2NC(=O)Cc2ccccc2)CC1,-9,6,-2,11,-4,0,nt,nt
CCc1nc(N2CCN(C(=O)c3ccco3)CC2)c2c3c(sc2n1)CCCC3,nt,6,1,29,-13,-4,nt,nt
COc1ccc(C)cc1Nc1nc(N)c2cc(OC)c(OC)cc2n1,6,13,17,51*,16,0,15,nt
O=C(COC(=O)c1ccc(Cl)cc1O)NCCN1C(=O)CSC1=O,-1,7,0,-5,-1,0,nt,nt
CCOc1ccc(S(=O)(=O)NCc2cccnc2)cc1NC(=O)c1ccccc1F,13,3,-1,59*,0,1,57*,53*
ClC(Cl)(Cl)c1nc2ccccc2n2nncc12,49,23,0,77*,24,-2,60*,32
O=C(CCl)Nc1cc(S(=O)(=O)N2CCCCCC2)ccc1Cl,15,10,-7,92*,1,0,36,50*
Cc1nc([N+](=O)[O-])c(Br)n1CC(=O)c1ccc2ccccc2c1,?,-11,1,87*,nt,-7,23,nt
COC(=O)[C@]1(C)N[C@H](c2ccc(-c3ccc(Cl)c(Cl)c3)c(OC)c2)[C@@H]2C(=O)N(C)C(=O)[C@@H]21,69,5,-1,65*,-4,-3,40*,49*
Oc1c(C(Nc2ccccn2)c2ccccn2)ccc2cccnc12 (stereo not given),-4,50,0,53*,87*,2,71*,45*
COc1ccc(S(=O)(=O)Nc2ccc(-c3ccc4nnc(C)n4n3)cc2)c(OC)c1,16,17,1,71*,-11,-2,36,nt
CCN1CCN(c2ccc(S(=O)(=O)N3CCCCC3)cc2NC(=O)c2ccc([N+](=O)[O-])s2)CC1,34,25,17,71*,113*,-3,59*,82*
COc1ccccc1CNC(=O)OCc1nccnc1C(=O)Nc1ccc(Br)cn1,-1,-10,1,55*,-9,3,-7,nt
C[C@H](CO)N1C[C@H](C)[C@H](CN(C)S(=O)(=O)c2ccccc2F)OCc2cnnn2CCCC1=O,nt,nt,0,nt,nt,nt,nt,nt
SMILES,CSC inhib,Gli-Sufu antag,MPTP inh,Mdm2-MdmX inh,Beta apoptosis,NR3A LBD binder,Mdm2 MdmX conf,FLuc counter
Cn1cc(C(=O)c2ccc(Cl)cc2Cl)cc1C(=O)N/N=C(\N)COc1ccc(F)cc1,15,7,2,37,9,-4,nt,nt
CCC1(c2ccccc2)CN(C)C1=O (stereo not given),nt,nt,-1,nt,nt,nt,nt,nt
O=C1NC[C@@H](Cc2ccc(O)cc2)N(CCCCC2CCCCC2)C1=O,nt,nt,0,nt,nt,nt,nt,nt
COc1ccc2sc(N(CCCN(C)C)C(=O)c3nc4ccccc4s3)nc2c1,-14,-2,3,3,9,-1,nt,nt
Cc1ccc(-n2c(C)c([N+](=O)[O-])c3ccc(O)c(CN(C)C)c32)cc1,-27,-8,0,85*,-6,0,80*,54*
CCc1cc(=O)oc2c(C)c(OCC(=O)NC3CC(C)(C)NC(C)(C)C3)ccc12,-27,-1,1,23,-6,-5,nt,nt
Cc1nc(SCC(=O)N2CCOCC2)c2c(C)c(C)sc2n1,-12,34,0,17,-5,-1,nt,nt
Cc1sc2ncnc(N3CCC(C(=O)Nc4ccc(Br)cc4Br)CC3)c2c1C,2,7,10,57*,4,-3,47*,87*
Cc1cccc(C)c1NC(=O)C1(C)CN(S(C)(=O)=O)CC(=O)N1CCCn1ccnc1 (stereo not given),nt,nt,1,nt,nt,nt,nt,nt
Cc1c(Cc2ccccc2)c(=O)[nH]c(=O)n1C,nt,-1,-2,nt,nt,-2,nt,nt
O=C(NN=C1CCCC1)c1[nH]c2ccc(Br)cc2c1-c1ccccc1,70,-7,nt,27,nt,-15,nt,nt
O=C(CCl)Nc1cn(-c2ccccc2)nc1-c1ccccc1,21,-4,0,75*,-8,0,33,34
C/C(=N\N=C(N)N)c1ccc(Cl)c(Cl)c1,22,2,2,56*,-2,0,38,nt
C=CCn1c(SCC(=O)Nc2nncs2)nnc1-c1ccco1,nt,-2,-1,-2,1,-1,nt,nt
Cc1cc(C)cc(OCC(=O)Nc2cccc(-c3nnc(-c4ccco4)o3)c2)c1,16,-55,-1,83*,-2,-2,40*,99*
N#C/C(=C\c1ccc(Cl)cc1)c1nc(-c2ccco2)cs1,5,-37,1,46,7,-5,nt,nt

# Bioassay records from PubChem BioAssay.
